# Results from publication PMC5540273 (PLoS ONE, 2017).
# Where two headings read alike, the source gives them in different places.
# What was measured:
# Conditions in all cases: n = 1
# CHEK2 = test system: CHEK2
# CIT = test system: CIT
# CLK1 = test system: CLK1
# CLK2 = test system: CLK2
# CLK3 = test system: CLK3
# CLK4 = test system: CLK4
# CSF1R-autoinhibited = test system: CSF1R-autoinhibited
# CSF1R = test system: CSF1R
# CSK = test system: CSK
# CSNK1A1L = test system: CSNK1A1L
# CSNK1A1 = test system: CSNK1A1
# CSNK1D = test system: CSNK1D
# CSNK1E = test system: CSNK1E
# CSNK1G1 = test system: CSNK1G1
# CSNK1G2 = test system: CSNK1G2
# CSNK1G3 = test system: CSNK1G3
# CSNK2A1 = test system: CSNK2A1
# CSNK2A2 = test system: CSNK2A2
# CTK = test system: T1, CTK
# T1 construct: gene MATK
# DAPK1 = test system: DAPK1
# [1] = concentration: 1 μM, replicates: in singlicate
# 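Note: KINOMEscan kinase panel screen.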
smiles,measurement,setting,value
Cc1ccc(-c2cc(-c3c[nH]nc3-c3ccccn3)ccn2)cc1 [GW684088],%Inh,CHEK2; [1],53%
same,%Inh,CIT; [1],26%
same,%Inh,CLK1; [1],14%
same,%Inh,CLK2; [1],9%
same,%Inh,CLK3; [1],0%
same,%Inh,CLK4; [1],38%
same,%Inh,CSF1R-autoinhibited; [1],49%
same,%Inh,CSF1R; [1],14%
same,%Inh,CSK; [1],0%
same,%Inh,CSNK1A1L; [1],0%
same,%Inh,CSNK1A1; [1],21%
same,%Inh,CSNK1D; [1],26%
same,%Inh,CSNK1E; [1],18%
same,%Inh,CSNK1G1; [1],10%
same,%Inh,CSNK1G2; [1],22%
same,%Inh,CSNK1G3; [1],24%
same,%Inh,CSNK2A1; [1],0%
same,%Inh,CSNK2A2; [1],0%
same,%Inh,CTK; [1],0%
same,%Inh,DAPK1; [1],11%
COc1cc(Nc2nccc(N3CCC(NC(=O)Nc4cc(C)ccc4C)C3)n2)cc(OC)c1OC (centres unmarked) [GSK1379762],%Inh,CHEK2; [1],0%
same,%Inh,CIT; [1],11%
same,%Inh,CLK1; [1],32%
same,%Inh,CLK2; [1],6%
same,%Inh,CLK3; [1],0%
same,%Inh,CLK4; [1],29%
same,%Inh,CSF1R-autoinhibited; [1],0%
same,%Inh,CSF1R; [1],14%
same,%Inh,CSK; [1],0%
same,%Inh,CSNK1A1L; [1],17%
same,%Inh,CSNK1A1; [1],3%
same,%Inh,CSNK1D; [1],0%
same,%Inh,CSNK1E; [1],13%
same,%Inh,CSNK1G1; [1],1%
same,%Inh,CSNK1G2; [1],0%
same,%Inh,CSNK1G3; [1],22%
same,%Inh,CSNK2A1; [1],25%
same,%Inh,CSNK2A2; [1],0%
same,%Inh,CTK; [1],8%
same,%Inh,DAPK1; [1],0%
Cc1cccc(-c2nc(Nc3cccc(C(N)=O)c3)c3ccccc3n2)n1 [GW876019],%Inh,CHEK2; [1],0%
same,%Inh,CIT; [1],45%
same,%Inh,CLK1; [1],18%
same,%Inh,CLK2; [1],6%
same,%Inh,CLK3; [1],14%
same,%Inh,CLK4; [1],0%
same,%Inh,CSF1R-autoinhibited; [1],0%
same,%Inh,CSF1R; [1],0%
same,%Inh,CSK; [1],0%
same,%Inh,CSNK1A1L; [1],3%
same,%Inh,CSNK1A1; [1],37%
same,%Inh,CSNK1D; [1],8%
same,%Inh,CSNK1E; [1],15%
same,%Inh,CSNK1G1; [1],0%
same,%Inh,CSNK1G2; [1],0%
same,%Inh,CSNK1G3; [1],18%
same,%Inh,CSNK2A1; [1],30%
same,%Inh,CSNK2A2; [1],19%
same,%Inh,CTK; [1],13%
same,%Inh,DAPK1; [1],15%
O=C(O)COc1ncnc2cc(-c3ccc4[nH]ncc4c3)sc12,%Inh,CHEK2; [1],1%
same,%Inh,CIT; [1],8%
same,%Inh,CLK1; [1],76%
same,%Inh,CLK2; [1],43%
same,%Inh,CLK3; [1],0%
same,%Inh,CLK4; [1],79%
same,%Inh,CSF1R-autoinhibited; [1],0%
same,%Inh,CSF1R; [1],0%
same,%Inh,CSK; [1],0%
same,%Inh,CSNK1A1L; [1],0%
same,%Inh,CSNK1A1; [1],33%
same,%Inh,CSNK1D; [1],0%
same,%Inh,CSNK1E; [1],0%
same,%Inh,CSNK1G1; [1],17%
same,%Inh,CSNK1G2; [1],10%
same,%Inh,CSNK1G3; [1],34%
same,%Inh,CSNK2A1; [1],37%
same,%Inh,CSNK2A2; [1],20%
same,%Inh,CTK; [1],14%
same,%Inh,DAPK1; [1],17%
O=S(=O)(c1ccc(-c2ccnc3[nH]ccc23)cc1)N1CCCC1 [GSK846226],%Inh,CHEK2; [1],15%
same,%Inh,CIT; [1],36%
same,%Inh,CLK1; [1],63%
same,%Inh,CLK2; [1],45%
same,%Inh,CLK3; [1],57%
same,%Inh,CLK4; [1],41%
same,%Inh,CSF1R-autoinhibited; [1],0%
same,%Inh,CSF1R; [1],17%
same,%Inh,CSK; [1],10%
same,%Inh,CSNK1A1L; [1],2%
same,%Inh,CSNK1A1; [1],0%
same,%Inh,CSNK1D; [1],7%
same,%Inh,CSNK1E; [1],41%
same,%Inh,CSNK1G1; [1],5%
same,%Inh,CSNK1G2; [1],0%
same,%Inh,CSNK1G3; [1],37%
same,%Inh,CSNK2A1; [1],4%
same,%Inh,CSNK2A2; [1],6%
same,%Inh,CTK; [1],0%
same,%Inh,DAPK1; [1],58%
CN1C(=O)C(Nc2ccc(Cl)c(C(=O)O)c2)=C(c2ccc(Cl)cc2)C1=O [SB-404290],%Inh,CHEK2; [1],0%
same,%Inh,CIT; [1],0%
same,%Inh,CLK1; [1],18%
same,%Inh,CLK2; [1],7%
same,%Inh,CLK3; [1],25%
same,%Inh,CLK4; [1],2%
same,%Inh,CSF1R-autoinhibited; [1],0%
same,%Inh,CSF1R; [1],3%
same,%Inh,CSK; [1],0%
same,%Inh,CSNK1A1L; [1],15%
same,%Inh,CSNK1A1; [1],0%
same,%Inh,CSNK1D; [1],0%
same,%Inh,CSNK1E; [1],38%
same,%Inh,CSNK1G1; [1],0%
same,%Inh,CSNK1G2; [1],0%
same,%Inh,CSNK1G3; [1],15%
same,%Inh,CSNK2A1; [1],18%
same,%Inh,CSNK2A2; [1],7%
same,%Inh,CTK; [1],0%
same,%Inh,DAPK1; [1],0%
COc1ccc(CNC(=O)NC2CCN(c3ccnc(Nc4cc(OC)c(OC)c(OC)c4)n3)C2)cc1 (centres unmarked) [GSK1379748],%Inh,CHEK2; [1],47%
same,%Inh,CIT; [1],20%
same,%Inh,CLK1; [1],11%
same,%Inh,CLK2; [1],0%
same,%Inh,CLK3; [1],0%
same,%Inh,CLK4; [1],0%
same,%Inh,CSF1R-autoinhibited; [1],17%
same,%Inh,CSF1R; [1],13%
same,%Inh,CSK; [1],0%
same,%Inh,CSNK1A1L; [1],0%
same,%Inh,CSNK1A1; [1],0%
same,%Inh,CSNK1D; [1],0%
same,%Inh,CSNK1E; [1],14%
same,%Inh,CSNK1G1; [1],0%
same,%Inh,CSNK1G2; [1],0%
same,%Inh,CSNK1G3; [1],23%
same,%Inh,CSNK2A1; [1],6%
same,%Inh,CSNK2A2; [1],9%
same,%Inh,CTK; [1],0%
same,%Inh,DAPK1; [1],0%
COc1ccc(C2=C(Nc3cccc(C(=O)O)c3)C(=O)NC2=O)cc1 [SB-390765],%Inh,CHEK2; [1],0%
same,%Inh,CIT; [1],0%
same,%Inh,CLK1; [1],11%
same,%Inh,CLK2; [1],3%
same,%Inh,CLK3; [1],8%
same,%Inh,CLK4; [1],4%
same,%Inh,CSF1R-autoinhibited; [1],26%
same,%Inh,CSF1R; [1],18%
same,%Inh,CSK; [1],12%
same,%Inh,CSNK1A1L; [1],11%
same,%Inh,CSNK1A1; [1],15%
same,%Inh,CSNK1D; [1],14%
same,%Inh,CSNK1E; [1],0%
same,%Inh,CSNK1G1; [1],11%
same,%Inh,CSNK1G2; [1],0%
same,%Inh,CSNK1G3; [1],3%
same,%Inh,CSNK2A1; [1],18%
same,%Inh,CSNK2A2; [1],10%
same,%Inh,CTK; [1],43%
same,%Inh,DAPK1; [1],5%
Cc1cccc(-c2cc(Nc3ccncc3)c3ccccc3n2)n1 [GSK223675],%Inh,CHEK2; [1],0%
same,%Inh,CIT; [1],23%
same,%Inh,CLK1; [1],22%
same,%Inh,CLK2; [1],0%
same,%Inh,CLK3; [1],10%
same,%Inh,CLK4; [1],5%
same,%Inh,CSF1R-autoinhibited; [1],0%
same,%Inh,CSF1R; [1],8%
same,%Inh,CSK; [1],0%
same,%Inh,CSNK1A1L; [1],0%
same,%Inh,CSNK1A1; [1],0%
same,%Inh,CSNK1D; [1],14%
same,%Inh,CSNK1E; [1],50%
same,%Inh,CSNK1G1; [1],10%
same,%Inh,CSNK1G2; [1],0%
same,%Inh,CSNK1G3; [1],17%
same,%Inh,CSNK2A1; [1],7%
same,%Inh,CSNK2A2; [1],2%
same,%Inh,CTK; [1],0%
same,%Inh,DAPK1; [1],18%
Cc1ccc(NC(=O)Nc2cccc(C(F)(F)F)c2)cc1 [GSK955403],%Inh,CHEK2; 1 µM,0%
same,%Inh,CIT; 1 µM,29%
same,%Inh,CLK1; 1 µM,3%
same,%Inh,CLK2; 1 µM,36%
same,%Inh,CLK3; 1 µM,0%
same,%Inh,CLK4; 1 µM,0%
same,%Inh,CSF1R-autoinhibited; 1 µM,0%
same,%Inh,CSF1R; 1 µM,0%
same,%Inh,CSK; 1 µM,28%
same,%Inh,CSNK1A1L; 1 µM,0%
same,%Inh,CSNK1A1; 1 µM,0%
same,%Inh,CSNK1D; 1 µM,0%
same,%Inh,CSNK1E; 1 µM,0%
same,%Inh,CSNK1G1; 1 µM,0%
same,%Inh,CSNK1G2; 1 µM,1%
same,%Inh,CSNK1G3; 1 µM,0%
same,%Inh,CSNK2A1; 1 µM,1%
same,%Inh,CSNK2A2; 1 µM,0%
same,%Inh,CTK; 1 µM,0%
same,%Inh,DAPK1; 1 µM,18%
